Source: PubChem BioAssay (National Center for Advancing Translational Sciences (NCATS))
Compounds with a hit are over-represented: about 3.5% of the library has one in this group of screens.
Tau fluor counter – counter-screen for tau fibril formation inhibitors; tau K18 P301L Alexa594 fluorescence, heparin fibrillization; Potency, µM (series often up to 57.7 µM), for the others: at the top dose activity change, negative = decrease; 280,000 compounds, 0.93% hits; AID 1463; also: nearly all actives have a fitted effect of over 55% in size
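Human tau K18 P301L (15 uM unlabeled, 0.24 uM Alexa 594-labeled) in 100 mM sodium acetate pH 7 with 20 uM heparin, 6 hr at 37 C. ThT 30 uM added, 1 hr ambient; Alexa 594 FP and total fluorescence read at 555/632 nm.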
TRb SRC2 PPI – inhibitors of human thyroid hormone receptor beta-SRC2 interaction. Potency, µM (highest dose often 106 µM), for the others: at the highest dose activity change, negative = inhibition, hits mostly inhibitors. 280,000 compounds, 0.065% hits. TRbeta-SRC2 peptide binding, fluorescence polarization; receptor liganded with 1 µM T3. AID 1469;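 also: plate controls were bound peptide for no effect and peptide without receptor for full effect; nearly all actives have a fitted effect of over 50% in size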
Target sequence (P10828 whole entry, looked up): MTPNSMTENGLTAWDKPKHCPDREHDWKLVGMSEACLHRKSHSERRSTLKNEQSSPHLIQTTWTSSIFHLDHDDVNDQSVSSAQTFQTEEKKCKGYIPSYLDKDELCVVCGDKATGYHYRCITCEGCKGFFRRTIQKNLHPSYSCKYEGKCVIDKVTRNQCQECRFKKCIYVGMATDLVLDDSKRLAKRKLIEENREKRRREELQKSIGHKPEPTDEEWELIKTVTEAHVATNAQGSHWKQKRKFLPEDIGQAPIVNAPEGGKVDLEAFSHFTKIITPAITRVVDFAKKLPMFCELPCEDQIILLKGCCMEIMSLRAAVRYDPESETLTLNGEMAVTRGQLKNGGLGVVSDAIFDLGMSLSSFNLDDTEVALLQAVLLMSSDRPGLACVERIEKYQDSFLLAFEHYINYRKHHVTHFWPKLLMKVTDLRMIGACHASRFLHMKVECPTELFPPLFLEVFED
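Human TRb LBD (0.6 uM) plus Texas Red-labeled SRC2 peptide (20 nM), 1uM T3, 5% DMSO, 5 hr at ambient temperature. Decreased polarization (555/632 nm) flags inhibition; data normalized to free and bound peptide controls.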
Tau ThT inhib – blocks human tau fibril formation measured by thioflavin T; AID 1460; 270,000 compounds, 2.1% hits; P10636; recombinant tau K18 P301L, heparin-induced fibrillization, ThT fluorescence; Potency, µM (titrated, usually from 57.4 µM), inactives show at the highest dose activity, negative = inhibition, usual class: inhibitors; also: nearly all actives have a fitted effect of over 55% in size
Target sequence (P10636 561-689 P618L limits assumed): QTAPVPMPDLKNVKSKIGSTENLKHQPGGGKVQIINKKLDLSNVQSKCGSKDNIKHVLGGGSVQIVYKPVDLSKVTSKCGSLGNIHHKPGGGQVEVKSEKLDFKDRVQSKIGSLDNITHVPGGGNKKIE
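Fibril formation assay: tau K18 P301L at 15 uM with trace Alexa 594 label, heparin inducer 20 uM, pH 7 sodium acetate buffer, 37 C for 6 hr; endpoint ThT signal.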
KDM4E inh – inhibitors of human JMJD2E histone demethylase | Potency, µM (highest dose often 57.1 µM), inactives show at the highest dose activity change, negative = inhibition, actives largely listed as inhibitors | 230,000 compounds, 1.6% hits | JMJD2E catalytic domain, FDH-coupled NADH fluorescence (FDH is formaldehyde dehydrogenase) | B2RXH2; active = well fitted inhibition curve with a large enough effect, not every such curve was filed as active; inconclusive = small, poorly fitted or top-dose-only effect, or another doubt; inactive = no such curve, though single readings can be large or run the other way;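 also: 0% = wells with enzyme and -100% = buffer wells without enzyme; nearly all actives have a fitted effect of over 50% in size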
TR SRC2 fluor cs – counter-screen for TRb-SRC2 inhibitors: fluorescence interference; TRb/SRC2 Texas Red total fluorescence interference; Potency, µM (highest dose often 106 µM), inactives show at the highest dose fluorescence change, negative = quenching; 280,000 compounds, 0.29% hits; AID 1479; active = well fitted curve in either direction with a large enough effect; inconclusive = small, poorly fitted or top-dose-only effect
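Flags fluorescent or light-absorbing compounds by total fluorescence, S + 2P, at 555 nm excitation and 632 nm emission. Mixture: 20 nM Texas Red SRC2 peptide, 0.6 uM human TRb LBD, 1 uM T3, 5% DMSO; compound exposure 5 h at ambient temperature.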
Tau fibril FP – inhibitors of human tau fibril formation. P10636. K18 P301L tau heparin fibrillization, Alexa594 FP, 6 h. Potency, µM (doses to about 57.7 µM), without a hit: at the top dose activity, negative = inhibition, most hits filed as inhibitors. 280,000 compounds, 0.39% hits. AID 1468; also: nearly all actives have a fitted effect of over 55% in size
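K18 P301L tau (15 uM unlabeled/0.24 uM Alexa 594-labeled, final) + compound + heparin 20 uM final; 100 mM NaOAc pH 7; 6 hr 37 C; ThT 30 uM final added, 1 hr RT; FP ex 555/em 632 nm.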
Starred values were filed as active, the others as inactive; ? = inconclusive; nt = not tested or not shown; ! = a repeat was not active; [ ] = another dose, or the depositor's remark. Unless noted, calls follow the shape of the dose curve; as a rule, active = well fitted curve in the direction sought with a large enough effect; inconclusive = small, poorly fitted or top-dose-only effect, or another doubt; inactive = no such curve, though single readings can be large; an effect the other way counts as inactive or inconclusive. Unless noted, % is scaled to controls: 0 for no effect and ±100 for the full control effect; potency is read from the fitted curve at half-maximal effect.

SMILES | Tau fluor counter | TRb SRC2 PPI | Tau ThT inhib | KDM4E inh | TR SRC2 fluor cs | Tau fibril FP
O=C(Cn1c(Cc2ccccc2)nc2ccccc21)NCc1ccc2c(c1)OCO2 | -6% | 2% | -3% | -9% | -10% | 4%
NS(=O)(=O)c1ccc(N/N=C/c2cn(-c3ccccc3)nc2-c2cccs2)cc1 | 13µM*[quencher] | 1% | 16µM* | ? | -3% | -11%
Oc1[nH]c2ccccc2c1C=Nc1ccc2c(c1)OCCO2 | ? | -5% | 11µM* | -5% | -12% | 16%
S=C(NCCSCc1ccc(Cl)cc1Cl)Nc1ccccc1 | ? | -2% | -15% | 2% | 3% | ?
CCNC(=O)C(=O)N/N=C/c1cc([N+](=O)[O-])ccc1O | -7% | 2% | ? | 25µM* | -5% | 8%
NC(=O)c1ccc(N2CCN(c3ccccc3O)CC2)c([N+](=O)[O-])c1 | -18% | 4% | ? | -12% | 1% | 5%
COc1ccc(Cn2c(O)c(/C=N/NC(=O)c3cccnc3)c3ccccc3c2=O)cc1 | ? | -2% | ? | 28µM* | -19% | 10%
COc1ccc(N=Nc2cc(C)ccc2O)cc1 | ? | 2% | 16µM* | 11% | -3% | 11%
CCN(CC)S(=O)(=O)c1ccc(C(=O)NCCSc2c[nH]c3ccccc23)cc1 | ? | 4% | ? | 5% | -1% | 16%
NC(=O)CSc1ncc(-c2ccc([N+](=O)[O-])cc2)[nH]1 | -16% | -1% | ? | 7% | -5% | -5%
Cc1nc2ccc(NC(=O)c3cccc(C(F)(F)F)c3)cc2o1 | -13% | 1% | -11% | 6% | -1% | 3%
CCOC(=O)N1CCc2c(sc3c2c(=O)n(Cc2ccccc2)c(=O)n3CC(=O)Nc2c(C)cccc2C)C1 | -10% | -8% | -8% | nt | 0% | -10%
CCOC(=O)Cn1c(=O)n(Cc2ccco2)c(=O)c2ccc(C(=O)NC3CCCC3)cc21 | -15% | -3% | -13% | 5% | 7% | -8%
Cc1c(NC(=O)Cc2ccc(F)cc2)cccc1-c1nc2cccnc2s1 | 20µM*[quencher] | -2% | 8% | nt | -1% | ?
O=C(COc1ccccc1)NCC(c1cccs1)S(=O)(=O)c1ccc(Cl)cc1 (configuration not stated) | -26% | -3% | ? | nt | 0% | -7%
COc1cc(/C=N/Nc2nc(=O)[nH]nc2C)cc([N+](=O)[O-])c1O | -24% | 2% | 14µM* | -13% | -7% | 0%
Cc1nc(-c2cccc(Cl)c2)n[nH]1 | -3% | -3% | -1% | -1% | -8% | -3%
Cc1nc(-n2nc(C)c(Cc3ccc(Cl)cc3)c2C)sc1C(=O)N1CCCCC1C (configuration not stated) | -2% | -22% | -10% | nt | 17783µM*[quencher] | 4%
O=C(/C=C/c1cccc(O)c1)c1cccnc1 | 5% | -1% | -15% | -13% | -1% | 13%
NNC(=O)c1ccc(O)cc1O | -3% | 2% | -11% | 20% | -2% | 3%
Cc1cc2c(N=O)c(NO)ccc2[nH]1 | -26% | 1% | ? | 11µM* | 1% | 3%
Cc1cccc(N/N=C/c2ccccc2O)c1 | 16µM*[quencher] | -11% | ? | -10% | 2% | ?
COc1ccc(N2CC(NC(=O)c3ccc4c(c3)OCO4)CC2=O)cc1OC (configuration not stated) | -2% | -5% | -4% | nt | 0% | -5%
O=C(CSc1nnc(NC(=O)C2CC2)s1)Nc1ccc(F)cc1 | 2% | 7% | 15% | 5% | -3% | -1%
Oc1ccc(NCc2ccccc2OCc2ccccc2)cc1 | 10µM*[quencher] | 35µM* | 14µM* | 11µM* | 50µM*![fluorescent] | 13µM*!
SMILES | Tau fluor counter | TRb SRC2 PPI | Tau ThT inhib | KDM4E inh | TR SRC2 fluor cs | Tau fibril FP
O=C(N/N=C/c1ccc(N2CCCC2)c([N+](=O)[O-])c1)c1cccnc1 | -24% | -2% | 14µM* | 0% | 2% | 5%
COc1ccc(Nc2cc(C)c3ccccc3n2)cc1 | ? | -2% | ? | ? | -8% | 10%
O=C(CSc1nc2nccnc2c(=O)n1CCc1c[nH]c2ccccc12)Nc1ccccc1 | -14% | ? | ? | nt | ? | -1%
C=CCn1c(-c2cccc3ccccc23)n[nH]c1=S | -5% | -6% | -9% | -11% | -3% | 1%
CC(Sc1nc(-c2ccco2)nc2c1c(=O)n(C)c(=O)n2C)C(=O)O (configuration not stated) | -9% | 1% | -13% | -27% | -4% | -6%
Nc1ccc(-c2cc(-c3cccc(N)c3)nc(-c3ccccc3)n2)cc1 | 3.5µM*[quencher] | 1% | ? | ? | -15% | 1%
CCNC(=S)N1CCC(NC(=O)c2ccco2)CC1 | 0% | 6% | -4% | -3% | -3% | -6%
O=C(CN1c2ccccc2Sc2ccccc21)NNC(=O)Nc1ccc(Cl)c(Cl)c1 | 5µM*[quencher] | -1% | ? | -9% | -3% | ?
O=C(Nc1ccc(N2CCOCC2)cc1)c1ccc2nc(-c3ccco3)c(-c3ccco3)nc2c1 | ? | -6% | 2.5µM* | 4% | -7% | -6%
Cc1ccc2nc(-c3cccs3)c(Nc3c(C)cccc3C)n2c1 | -29% | -5% | -16% | nt | 2% | -12%
COc1cccc(C2C=C(Nc3ccccc3)C(=O)N2c2ccccc2)c1 (configuration not stated) | 2% | -2% | 3% | ? | -1% | 5%
COc1cc2c(cc1NC(=S)Nc1cccc(C)c1)oc1ccccc12 | ? | -1% | ? | ? | -1% | 0%
O=C(c1ccc2nc(-c3ccco3)c(-c3ccco3)nc2c1)N1CCN(c2ncccn2)CC1 | -19% | 3% | ? | ? | -23% | -4%
N#C/C(=C/c1ccc(O)c(O)c1)C(=O)OC/C=C/c1ccccc1 | 11µM*[quencher] | 7% | 11µM* | nt | -3% | ?
O=C(CCSc1ccccc1)Nc1ccccc1Br | -6% | 4% | -13% | 6% | 2% | 0%
COc1ccc(N=CC=C2OC(C)(C)C(C)(C)O2)cc1OC | -19% | -3% | ? | ? | 5% | -7%
Cc1csc(NC(=O)CSc2nsc(SCC(=O)Nc3nc(C)cs3)c2C#N)n1 | 10µM*[quencher] | 3% | 4µM* | 4% | -4% | -12%
